Experimental data reported in PubChem BioAssay AID652122 (NMMLSC, 2013).

assay: inducers of GFP+/MAC1+ phenotype in HoxA9-arrested cells – cell-based, wild-type HoxA9, flow cytometry, Powder Set01 subset01, dose response (AID 652122); conditions: HoxA9 wt myeloid cells; series mostly up to 10 µM; percent double positive (differentiation): at the top concentration;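 active = at least 15% of cells fluorescing red and green at top dose, and half-maximal dose below 10 µM; inactive = the rest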

Percent double positive (differentiation), inactive:
O=C(O)c1cccnc1Nc1ccc(Cl)cc1 16.6%
Cc1ccc(Nc2nc(=O)c3cccnc3s2)c(Br)c1 14.1%
O=C(CCNC(=O)c1ccc(Cl)cc1)NC1CCCc2ccccc21 (stereo not drawn) 9.24%
